The structures appear in SMILES notation. Calls of active or inactive are those of the source. The calls were made as follows: active = hit-call score of the fitted dose curve at least 0.9, where 1 is the maximum; inactive = score below 0.9.

The experiment in a line: APR_HepG2_StressKinase_24hr: Apredica 24-hour HepG2 Assay for Stress Kinase (AID 2282922). Particulars: HepG2 stress kinase (phospho-c-Jun) imaging, actives raise or lower the signal. On the procedure:
APR_HepG2_24hr is a cell-based, multiplexed-readout assay that uses HepG2, a human liver cell line, with measurements taken at 24 hours after chemical dosing in a 384-well plate.APR_HepG2_StressKinase_24hr is one of 10 assay component(s) measured or calculated from the APR_HepG2_24hr assay. It is designed to make measurements of enzyme activity, a form of enzyme reporter, as detected with fluorescence intensity signals by HCS Fluorescent Imaging technology.Data from the assay component APR_HepG2_StressKinase_24hr was analyzed into 1 assay endpoint. This assay endpoint, APR_HepG2_StressKinase_24hr, was analyzed with bidirectional fitting relative to DMSO as the negative control and baseline of activity. Using a type of enzyme reporter, measures of protein for gain or loss-of-signal activity can be used to understand the signaling at the pathway-level as they relate to the gene . Furthermore, this assay endpoint can be referred to as a primary readout, because this assay has produced multiple assay endpoints where this one serves a signaling function. To generalize the intended target to other relatable targets, this assay endpoint is annotated to the cell cycle intended target family, where the subfamily is stress response.
Cells were treated with dimethyl sulfoxide (DMSO) as a solvent control at a final concentration of 0.5% v/v or with compounds in DMSO with a resulting final DMSO concentration of 0.5% v/v. Compound treatment was done at concentrations of 0.39, 0.78, 1.56, 3.12, 6.24, 12.5, 25, 50, 100, and 200 uM in duplicate on each plate. Cells were treated with compounds for 1, 24, or 72 hr. Carbonyl […] m-chloro-phenylhydrazone (CCCP) and taxol were used as positive controls for mitochondrial function and cytoskeletal stability, respectively; DMSO served as the negative control for this experiment. Cells were fixed by the direct addition of 50 uL formaldehyde in Hank's Balanced Salt Solution (HBSS) to a final concentration of 3.7%. After incubation in the fixation medium for 30 min at room temperature (293-298 K), cells were rinsed twice with HBSS and treated with cell permeabilization buffer (16 uL of 0.5% Triton X-100) for 10 min at room temperature (293-298 K) before labeling. For mitochondrial membrane potential and mitochondrial measurements, pre-fixed cells were incubated with 50 uL of MitoTracker Red CMXRos (Invitrogen) at a concentration of 250 nM for 30 min before fixation. In the remaining cases, post-fixed cells were labeled by incubation with a multiplexed mixture of primary antibodies in HBSS for 60 min at room temperature (293-298 K) to detect immunoreactivity of c-Jun (1:500), phospho-histone H3 (1:100), phospho-histone H2A.x (1:200), p53 (1:400), alpha-tubulin (1:200) and Hoechst 33342 (2 ug/mL). Cells were labeled for multiplexed imaging on two separate plates: a) Hoechst 33342, MitoTracker Red, phospho-histone H3, and alpha-tubulin, and b) Hoechst 33342, phospho-histone H2A.x, and c-Jun. A final rinse with HBSS (50 uL) was performed before analysis. The primary and secondary antibodies for the proteins were phospho-histone H3 (rabbit anti-phospho-histone H3 and FITC-donkey anti-rabbit IgG), phospho-histone H2A.x (mouse anti-phospho-histone H2A.x and FITC-donkey anti-mouse IgG), c-Jun (rabbit anti-phospho-c-Jun and Cy3-donkey anti-rabbit IgG), p53 (sheep anti-p53 and Cy5-donkey anti-sheep IgG), alpha-tubulin (mouse anti-alpha-tubulin and Cy5-donkey anti-mouse IgG). These antibodies are available as the CellCiphr HepG2 assay kit (Millipore).Digital images of each well were captured using a Cellomics ArrayScan VTI (Thermo Scientific Cellomics) (0.8 NA objective, 0.63x optical coupler, and XF-93 filter set) at 20x magnification. The images were acquired using the autofocus feature of the ArrayScan instrument, which entails the following steps. First, the camera focuses on channel 1 (Hoechst 33342), where nuclei are identified. Second, a Z offset of 1 um is used for capturing mitochondria (MitoTracker Red). […]
As for `COc1ccc(-c2ccccc2)cc1NNC(=O)OC(C)C`, the outcome was inactive. As for `CC(C)N1C(=O)c2ccccc2NS1(=O)=O`, the entry is “inactive”; as for `N#CN=C1SCCN1Cc1ccc(Cl)nc1`, “inactive”; as for `CCOC(=O)C(C)OC(=O)c1cc(Oc2ccc(C(F)(F)F)cc2Cl)ccc1[N+](=O)[O-]` (stereo not given), “inactive”. As for `CN=C=S`, the entry is “inactive”; as for `CC(C)=CC1C(C(=O)OCc2coc(Cc3ccccc3)c2)C1(C)C` (stereo not given), “inactive”. As for `COP(=O)(OC)O/C(C)=C/C(=O)N(C)C`, the entry is “inactive”. Take `COCC(C)N(C(=O)CCl)c1c(C)csc1C` (stereo not given): the compound was classed as inactive. As to `CCCCC(O)(Cn1cncn1)c1ccc(Cl)cc1Cl` (stereo not given), the compound was classed as inactive.

For `Cn1c(-c2ccccc2)cc(-c2ccccc2)[n+]1C`, the call was inactive.

For the compound `CC1(C)C(C=C(Cl)Cl)C1C(=O)OC(C#N)c1cccc(Oc2ccccc2)c1` (stereo not given), the compound was classed as inactive. As for `CC1(C)C(C(=O)OC(C#N)c2cccc(Oc3ccccc3)c2)C1(C)C` (stereo not given), the entry is “inactive”; as for `C=CCOC(=O)C(C)(C)OC(=O)c1cc(-n2c(=O)cc(C(F)(F)F)n(C)c2=O)ccc1Cl`, “inactive”.

As for `Nc1c(Cl)c(F)nc(OCC(=O)O)c1Cl`, the compound was called inactive. As for `Cc1nc(N(C)C)nc(OC(=O)N(C)C)c1C`, the entry is “inactive”. As for `Cc1cc(C)nc(Nc2ccccc2)n1`, the entry is “inactive”. As for `CCCCOCN(C(=O)CCl)c1c(CC)cccc1CC`, the entry is “inactive”; as for `CNC(=O)Oc1cccc2ccccc12`, “inactive”. For the compound `CC(C)Nc1nc(Cl)nc(NC(C)C)n1`, the outcome was inactive. With `COC(=O)N(C(=O)N1CO[C@@]2(C(=O)OC)Cc3cc(Cl)ccc3C2=N1)c1ccc(OC(F)(F)F)cc1`, the compound was classed as inactive. Then `CCCCC(C#N)(Cn1cncn1)c1ccc(Cl)cc1` (stereo not given), with “inactive”; and `CCOP(=S)(OCC)Oc1nc(Cl)n(C(C)C)n1`, with “inactive”.

In the case of `Clc1cccc(C(Cl)(Cl)Cl)n1`, the compound was classed as inactive. Then `N#Cc1c(Cl)cccc1Cl`, with “inactive”. Then `CCSC(=O)N1CCCCCC1`, with “inactive”; and `COC(=O)NC(=S)Nc1ccccc1NC(=S)NC(=O)OC`, with “inactive”; and `CC(C)Oc1cccc(NC(=O)c2ccccc2C(F)(F)F)c1`, with “inactive”. Then `CCCC(=NOCC)C1=C(O)CC(CC(C)SCC)CC1=O` (stereo not given), with “inactive”; and `CCC(C)n1c(=O)[nH]c(C)c(Br)c1=O` (stereo not given), with “inactive”.

`COP(=S)(OC)SCn1nnc2ccccc2c1=O`: the compound was classed as inactive. As for `CC(C)N1C(=O)N(c2ccccc2)CSC1=NC(C)(C)C`, the outcome was inactive. Then `Clc1nc(Cl)nc(Nc2ccccc2Cl)n1`, with “inactive”; and `CN/C(=N\[N+](=O)[O-])NCc1cnc(Cl)s1`, with “inactive”. As for `CCOP(=O)(OCC)Oc1nc(Cl)c(Cl)cc1Cl`, the call was inactive. Then `CNC(=O)N(C)c1nnc(C(C)(C)C)s1`, with “inactive”; and `COc1cc(Cl)c(OC)cc1Cl`, with “inactive”; and `O=C(O)c1c(Cl)ccc2cc(Cl)cnc12`, with “inactive”. Then `COCc1cnc(C2=NC(C)(C(C)C)C(=O)N2)c(C(=O)O)c1` (stereo not given), with “inactive”; and `CC(C)(C)C(=O)C(Oc1ccc(Cl)cc1)n1cncn1` (stereo not given), with “inactive”. Then `O=c1n(Cl)c(=O)n(Cl)c(=O)n1Cl`, with “inactive”.

Values taken from PubChem BioAssay (EPA / NIEHS).
